In PubChem BioAssay AID2540 (Sanford-Burnham Center for Chemical Genomics, 2010) one finds inhibition data, which are given here for 64 compounds.

SMILES strings stand for the structures. Out of some 330,000 compounds screened, about 4,100 (1.2%) were called active. Many of the other results were omitted from the sample, so actives are more common in it than they were. A number with no mark means an inactive call. Rule as the data show it: active = inhibition above about 50%; inactive = the rest.

The target of this experiment is Sentrin-specific protease 8 (Homo sapiens) (UniProt Q96LD8). Description: blockers of human SENP8 peptidase activity – biochemical, luminescence, primary screen (AID 2540). The note with it: purified SENP8, Z-RLRGG-aminoluciferin cleavage, at 10 µM, stronger effect = higher value.
Sentrin-specific protease 8 (Homo sapiens), sequence (Q96LD8 whole entry, looked up): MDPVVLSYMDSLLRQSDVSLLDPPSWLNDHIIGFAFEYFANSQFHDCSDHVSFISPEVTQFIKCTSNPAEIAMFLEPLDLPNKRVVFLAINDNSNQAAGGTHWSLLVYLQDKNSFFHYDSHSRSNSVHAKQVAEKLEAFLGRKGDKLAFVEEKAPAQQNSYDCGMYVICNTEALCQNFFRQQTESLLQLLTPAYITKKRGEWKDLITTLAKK
In general, inhibition refers to the change of the read-out against control, counted positive when it falls. As to `COc1ccccc1OC(C)C(=O)Nc1ccc(S(=O)(=O)Nc2nccs2)cc1` (centres undefined), the inhibition is -3.08%.

Regarding `COc1cccc(C(=O)c2cc3ccc(O)cc3oc2=O)c1`, the inhibition is 96.9% (active).

For the compound `Cc1ccc(C(=O)O/N=C(\N)c2ccccn2)cc1Cl`, the inhibition was 78% (active).

In the case of `Cc1ccc(-c2cn3cc(C)ccc3n2)cc1`, the inhibition is 84.7% (active).

Consider `O=C(c1ccc(F)cc1)n1c(=S)nc2ccccn21`, for which the inhibition is 64.1% (active).

Regarding `COc1cccc(NC(=O)COC(=O)/C=C/c2ccco2)c1`, the inhibition is -1.22%.

On to `O=C(CSc1nccc(=O)[nH]1)Nc1ccc(N2CCOCC2)c(Cl)c1`, for which the inhibition is 2.95%.

Turning to `O=C(NN1C(=O)C2C3C=CC(O3)C2C1=O)c1ccccc1` (centres undefined), the inhibition is -0.512%.

Turning to `O=C(/C=C/NNC(=O)c1cccc(Br)c1)c1ccccc1`, the inhibition was -1.09%.

On to `CCN1CCN(c2ccc(S(=O)(=O)N3CCCCC3)cc2NC(=O)c2cccc(NC(C)=O)c2)CC1`, for which the inhibition is -4.93%.

In the case of `COc1ccc([N+](=O)[O-])cc1NC(=O)C(C)OC(=O)C1c2ccccc2Oc2ccccc21` (centres undefined), the inhibition is -5.39%.

Take `CCOC(=O)c1ccc(Nc2cc3ccccc3c(=O)[nH]2)cc1`: the inhibition was 64.2% (active).

As to `CSCCC(NC(=O)COc1ccccc1)C(=O)OCCOc1ccc(Br)cc1` (centres undefined), the inhibition is -20.5%.

Take `COc1cc(/C=C2\Oc3ccc(C#Cc4ccc(O)cc4)cc3C2=O)cc(OC)c1`: the inhibition is 5.28%.

As to `COCCCN(C(=O)CSCc1ccc(C)cc1)c1c(N)n(Cc2ccccc2)c(=O)[nH]c1=O`, the inhibition was -5.5%.

With `Cc1ccc(/C=C2/SC(=S)N(CCC(=O)NCCCN3CCOCC3)C2=O)cc1`, the inhibition is -1.52%.

For `CN1CC(c2ccccc2)C2(COc3ccccc3C2=O)C12C(=O)Nc1ccccc12` (centres undefined), the inhibition was 0.36%.

As for `CCCC(=O)Nc1cccc(NC(=S)NC(=O)C(C)Oc2ccc(Cl)cc2Cl)c1` (centres undefined), the inhibition was -4.44%.

Regarding `O=c1ccnc(Nc2ccc(Cl)cc2)[nH]1`, the inhibition was -3.3%.

Regarding `CC(C)Sc1ncnc2c1cnn2-c1ccccc1`, the inhibition is 38.9%.

Turning to `CC(Sc1nnc(-c2cccs2)n1C1CC1)C(=O)NCC1CCCO1` (centres undefined), the inhibition is -0.203%.

For `CC(C)CCN1C(=O)c2ccc(C(=O)Nc3cccc(S(N)(=O)=O)c3)cc2C1=O`, the inhibition is -8.58%.

With `Cn1cccc1C(=O)OCC(=O)c1ccc(Br)s1`, the inhibition was 75.8% (active).

With `Fc1ccc(COc2cccc(-c3n[nH]c(=S)o3)c2)cc1`, the inhibition was 26.4%.

`O=C(Cn1cc(C(=O)C2CC2)c2ccccc21)Nc1ccccc1Cl`: the inhibition was 5.51%.

On to `CSCc1ccc(C(=O)Nc2cc(C)cc(C)c2)cc1`, for which the inhibition is 72.8% (active).

As for `Cc1ccc(Nc2ncnc3c2cnn3C)c(C)c1`, the inhibition was 0.699%.

For the compound `O=C(CSc1cccc[n+]1[O-])NCCCc1ccccc1`, the inhibition was 3.26%.

On to `CCOC(=O)C1CCCN(C(=O)COc2ccc(N(C)S(=O)(=O)c3ccc(C)cc3)cc2)C1` (centres undefined), for which the inhibition is -0.395%.

Consider `C/C(=N\NC(=O)CC(C)C)c1c(C(F)(F)F)[nH]n(-c2nc3ccccc3s2)c1=O`, for which the inhibition was 96.3% (active).

As to `CC(C)n1cnc2c(NCc3ccccc3)cc(OCC3CCN(C)CC3)cc21`, the inhibition was 44.5%.

Take `CN1C(C(=O)NCc2ccco2)CC2Cn3c(nc4ccccc43)C21` (centres undefined): the inhibition was -18.3%.

As to `CN(CC(=O)NCc1cccnc1)S(=O)(=O)c1cc(Cl)ccc1Cl`, the inhibition was 3.65%.

With `CCOC(=O)c1cnc2[nH]c3ccccc3n2c1=O`, the inhibition was 78.1% (active).

As to `CN(C(=O)CSc1nncc2ccccc12)C1CCCCC1`, the inhibition was -9.8%.

On to `CCC1(CC)Cc2ccccc2-c2nc(CCl)[nH]c(=O)c21`, for which the inhibition was 1.95%.

Turning to `Clc1ccc(-c2cc(-c3ccccn3)on2)c(Cl)c1`, the inhibition was 98% (active).

Turning to `N#CCc1c(C#N)c(N)nc(N2CCCC2)c1C#N`, the inhibition was 0.98%.

Take `Cc1ccc(NS(=O)(=O)c2ccc(C(C)C)cc2)cc1S(=O)(=O)N1CCOCC1`: the inhibition was -8.64%.

As for `Clc1ccc(Nc2nc(-c3cccs3)cs2)nc1`, the inhibition is 10.9%.

Consider `Cc1ccc(CS(=O)Cc2ccc(C(=O)N3CCOCC3)o2)cc1` (centres undefined), for which the inhibition was -6.99%.

Take `CSC1=N/C(=C\C=C\c2cccs2)C(=O)S1`: the inhibition was 53.6% (active).

For `O=C(Nc1ccc2c(c1)OCCO2)c1ccoc1`, the inhibition is -5.62%.

On to `COc1cc(/C=C/C(=O)O)cc(S(=O)(=O)Nc2ccccc2C(=O)NCCc2ccccc2)c1OC`, for which the inhibition is 0.693%.

For `CCCc1ccc(OCCNC(=O)c2ccccc2Br)cc1`, the inhibition was 7.2%.

Consider `Cc1ccc(N2CC(C(=O)Nc3cc(Cl)ccc3-n3cncn3)CC2=O)cc1` (centres undefined), for which the inhibition was 10.6%.

Turning to `O=C(CN1CCN(c2ccccc2F)CC1)c1ccc2c(c1)OCO2`, the inhibition is -9.99%.

Regarding `c1ccc(Nc2nc(-c3ccncc3)cs2)nc1`, the inhibition was 80.4% (active).

Take `CC(OC(=O)c1cc2ccccc2[nH]1)C(=O)N(C)c1ccccc1` (centres undefined): the inhibition is -8.47%.

As for `CC(C)c1c(C(=O)N/N=C/c2ccc(-c3ccccc3)cc2)nnn1-c1nonc1N`, the inhibition is 9.04%.

Take `Cc1ccc(C(=O)NNC(=O)c2ccc3c(c2)OCCO3)cc1`: the inhibition is 5.52%.

As for `CC(=O)N1CC2(C)CN(C(C)=O)CC(C)(C1)C2=O`, the inhibition was 1.73%.

As for `O=C(Nc1ccccc1C(=O)NCC1CCCO1)c1ccccc1F` (centres undefined), the inhibition was -12.9%.

Take `COc1ccc(-c2csc(Nc3ccccn3)n2)cc1`: the inhibition is 85.4% (active).

As to `c1ccc(-c2noc(-c3cccs3)n2)nc1`, the inhibition was 88.9% (active).

`CCOC(=O)c1ccc(NC(=O)c2c(NCc3ccccc3)[nH]c(=O)[nH]c2=O)cc1`: the inhibition is 0.312%.

With `CCN1CCN(c2cc3nc(C)n(Cc4ccccc4)c(=O)c3cc2NC(=O)c2ccccc2F)CC1`, the inhibition was -6.48%.

On to `CCc1cc(C(=O)Nc2nnc(C3CC3)s2)sc1C`, for which the inhibition is 2.73%.

In the case of `COC(=O)C1=CN(c2ccc(F)c(F)c2)C=C(C(=O)OC)C1c1ccc([N+](=O)[O-])cc1`, the inhibition is -9.67%.

With `N#CCCN(C(=O)COC(=O)c1ccc2c(c1)OCCO2)c1ccccc1`, the inhibition is 10%.

Consider `COc1ccccc1NC(=O)CCC(=O)OC(C)C(=O)c1ccccc1` (centres undefined), for which the inhibition was -4.92%.

Consider `CCn1c2ccccc2c2cc(NC(=O)Nc3ccc([N+](=O)[O-])cc3C)ccc21`, for which the inhibition was -10.4%.

For the compound `Cc1ccc(S(=O)(=O)NC(=O)c2cccc(C)c2)cc1`, the inhibition is -5.51%.

`Cc1cccc(CN2CCC(CNC(=O)Nc3ccc(F)c(Cl)c3)CC2)c1`: the inhibition was -1.33%.
